Bioassay records (PubChem)
CASP6 VEID inh – blocks human caspase-6 cleavage activity; purified caspase-6, Z-VEID-R110 cleavage fluorescence; inhibition, % at 12.5 µM; P55212; 350,000 compounds, 0.53% hits;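 active = mean inhibition across replicates at least about 35%, with every replicate also reaching that limit, limit read from the data; inconclusive = only one of the two criteria met; inactive = neither criterion met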;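 note: 0% = median of neutral control wells and 100% = no fluorescence left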
Target sequence (P55212 24-179 limits assumed): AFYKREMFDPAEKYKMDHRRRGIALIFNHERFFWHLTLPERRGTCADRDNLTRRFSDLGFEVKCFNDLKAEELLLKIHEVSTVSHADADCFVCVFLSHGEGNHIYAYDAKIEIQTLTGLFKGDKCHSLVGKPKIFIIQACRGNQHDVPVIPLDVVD
Target sequence (P55212 194-293 limits assumed): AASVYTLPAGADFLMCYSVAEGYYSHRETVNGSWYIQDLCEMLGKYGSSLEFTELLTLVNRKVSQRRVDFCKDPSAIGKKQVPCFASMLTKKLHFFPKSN
NSD2 inh – blocks human histone methyltransferase NSD2; 310,000 compounds, 0.54% hits; inhibition, % at 12.5 µM; NSD2 peptide methylation, AlphaScreen, 120 min; in the data active = inhibition above about 50%
SUMO HTRF inh – SUMOylation inhibition; HTRF SUMOylation assay, SAE1/SAE2 + UBC9, in vitro; inhibition, % at 35 µM; P63279; 290,000 compounds, 0.36% hits; in the data active = inhibition above about 50%, passing the limit was not always enough; inconclusive = no clear call, values can overlap the other calls
SIRT5 inh – inhibitors of human sirtuin-5 desuccinylase; Q9NXA8; Purified SirT5, succinyl-peptide AMC, trypsin-coupled fluorescence; inhibition, % at 15 µM; 330,000 compounds, 1.1% hits; AID 652115; in the data active = inhibition above about 15%; inconclusive = no clear call, values can overlap the other calls
Target sequence (Q9NXA8 whole entry, looked up): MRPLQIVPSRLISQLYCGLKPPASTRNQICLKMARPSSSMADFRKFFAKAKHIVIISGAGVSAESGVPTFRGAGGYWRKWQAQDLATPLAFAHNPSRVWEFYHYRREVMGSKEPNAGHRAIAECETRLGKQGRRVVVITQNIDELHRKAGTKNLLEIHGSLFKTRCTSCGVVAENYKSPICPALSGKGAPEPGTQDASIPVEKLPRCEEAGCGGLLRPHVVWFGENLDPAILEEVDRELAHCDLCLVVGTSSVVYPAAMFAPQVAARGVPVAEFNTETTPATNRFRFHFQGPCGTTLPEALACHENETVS
* hit, by the source's call; u = inconclusive; x = no result given; ! = a repeat was not active. Compounds with a hit are over-represented: about 1.6% of the library has one in this group of screens.

SMILES	CASP6 VEID inh	NSD2 inh	SUMO HTRF inh	SIRT5 inh
O=S(=O)(c1ccc(F)cc1)N1CCCCN2[C@H](CO)[C@H](c3ccc(-c4ccccc4F)cc3)[C@H]2C1	0	x	x	-1
O=C(CCN1C(=O)/C(=C\c2cccs2)SC1=S)Nc1ccc(C(=O)O)cc1	5	5	2	4
Nc1nc(-c2ccc(Cl)cc2)nc(-c2ccc(Cl)cc2)n1	-1	5	24	29*
COc1ccc(-c2ccnc3nc(/N=C/N(C)C)nn23)cc1	2	-5	57*	x
C/C=C/c1ccc2c(c1)O[C@H](CN(C)Cc1cccc(F)c1)[C@H](C)CN([C@@H](C)CO)S2(=O)=O	1	x	x	19*
CCC(=O)Nc1ccc2c(c1)C(=O)N(C)C[C@@H](OC)[C@H](C)CN(CC1CCCCC1)[C@@H](C)CO2	x	x	x	22*
CCC(=O)N1CCC1(C)C(=O)Nc1ccc2c(c1)CCN2C(C)=O (configuration not stated)	49*	2	x	x
CN(C)C(=O)c1cccc(-c2ccc([C@H]3[C@@H](CO)N4CCCCN(C(=O)C5CCCC5)C[C@@H]34)cc2)c1	-1	x	x	4
C[C@H]1CN([C@@H](C)CO)C(=O)c2ccccc2-c2ccccc2CO[C@H]1CN(C)Cc1cccc2c1OCCCO2	-2	x	x	-1
CCN(CC)CCCNC(=O)c1ccc2c(Cl)c3c(nc2c1)CCCC3	-6	44	10	-4
Cc1cccc(OCC(=O)Nc2ccncc2)c1C	14	1	1	15*
O=C(C[C@@H]1C=C[C@H](NC(=O)c2ccc(F)cc2)[C@@H](CO)O1)NCCc1ccccc1	3	x	x	0
COc1ccc(CN(C)C[C@@H]2Oc3ccc(NC(=O)Nc4ccc(OC)cc4)cc3C(=O)N([C@@H](C)CO)C[C@H]2C)cc1	3	x	x	19*
Cc1cc(C)n(CC(=O)NNC(=O)COc2ccc(F)cc2Br)n1	3	-2	x	-1
Cc1csc(N2CCCC2=O)n1	-2	1	19	21*
Cc1ccc(S(=O)(=O)N2C[C@@H]3CCCC[C@@H]3[C@@H](C)[C@H]2c2cn(Cc3ccccc3)c3ccccc23)cc1	-1	x	x	-3
O=C(C[C@H]1C[C@@H]2c3cc(NS(=O)(=O)c4ccc(F)cc4)ccc3O[C@@H]2[C@@H](CO)O1)NCc1ccc(-c2ccccc2)cc1	-1	x	x	17*
COc1ccc(C2=NN(c3ccccc3)C(=O)/C2=C\c2ccc(O)c(OC)c2)cc1	4	37	74*	-1
O=C(O)c1ccc(Cn2c(SCc3cc(=O)n4cc(Br)ccc4n3)nc3ccsc3c2=O)cc1	-3	6	19	-4
N#Cc1c(SCC(=O)Nc2ccc(C(F)(F)F)cc2)sc2c(O)cc(=O)[nH]c12	41*	x	8	2
CC1=C/C(=C\c2ccc(Br)o2)C(=O)O1	83*	98*	3	0
CCc1ccccc1NC(=O)Cn1nnc(-c2cccs2)n1	x	31	11	x
COCCn1c(SCc2nc3sc(C(=O)OC)c(C)c3c(=O)[nH]2)nc2ccccc21	x	4	9	x
C=CCSc1nnc(NC(=O)c2cn(CC)c3nc(C)ccc3c2=O)s1	-1	-3	24	20*
O=C(c1ccc(=O)oc1)N1CCCc2ccccc21	x	92*	28	x
SMILES	CASP6 VEID inh	NSD2 inh	SUMO HTRF inh	SIRT5 inh
CCOc1ccc(S(=O)(=O)NCCC(=O)NCC2(N3CCCCC3)CCCCC2)cc1	50*	0	3	-2
COc1ccc(NC(=O)CCl)cn1	x	x	83*	x
CCN(CC)c1nc2c3c(nc4c(c3c1C#N)CC(=O)N4c1ccc(Cl)cc1)NC(C)=N2	x	3	38	x
CCOc1cc(N2CCOCC2)c(OCC)cc1NC(=O)C(C)C	-1	19	5	1
COc1ccc(NC(=O)N[C@H]2CC[C@H](CC(=O)NC3CCCCC3)O[C@@H]2CO)cc1	-2	x	x	-2
CCCCCCCCCc1conc1C(=O)/C=C/c1ccco1	67*	x	x	x
CC(=O)NCCOc1cccc(OCCNC(C)=O)c1	x	-5	-23	x
Cc1cc(C)n(CC(=O)NNC(=O)COc2ccc(Cl)cc2Cl)n1	0	-2	x	15*
CNC[C@H]1Oc2cc(C#CCOC)ccc2S(=O)(=O)N([C@H](C)CO)C[C@@H]1C	-1	x	x	-5
CO[C@H]1CN(C)C(=O)c2cc(NS(C)(=O)=O)ccc2OC[C@@H](C)N(CC2CCOCC2)C[C@H]1C	-4	x	x	-4
N#CCCN(C(=O)COC(=O)c1ccc2c(c1)NC(=O)CS2)c1ccc2c(c1)OCCO2	-4	0	2	37*
CC(C)c1ccc(N2C(=O)CSC23C(=O)N2CCCc4cccc3c42)cc1 (configuration not stated)	-2	-3	-8	18*
CC(=O)Nc1ccc(S(=O)(=O)Nc2nc3ccccc3nc2Nc2ccc3ccccc3c2)cc1	1	0	55*	8
O=C(NC[C@@H]1[C@@H](c2ccccc2)[C@H](CO)N1Cc1cccnc1)c1ccccn1	x	x	x	0
CN(C)CCN(Cc1ccccc1)S(=O)(=O)c1ccc(-c2ccc(=O)[nH]n2)s1	-5	x	-7	16*
Cc1cccc(COCC(Cc2ccccc2)N2CCN(C(=O)c3cccc(Cl)c3)CCC2=O)c1 (configuration not stated)	1	x	-1	x
O=C(O)c1ccccc1/C=N/NC(=O)c1cc(-c2ccco2)nc2ccccc12	61*	28	78*	19*
N#C/C(=C\c1ccc(O)c(O)c1)C(=O)c1ccc(O)c(O)c1	72*	x	x	11
COC(=O)CCS(=O)(=O)c1ccc(Cl)cc1	x	x	-1	x
O=C(C[C@H]1CC[C@@H]2[C@H](COC[C@@H](O)CN2C(=O)Nc2ccccc2)O1)NCCc1ccncc1	4	x	x	-1
C[C@H]1CN([C@@H](C)CO)C(=O)c2cc(C3=CCCC3)cnc2O[C@H]1CN(C)Cc1ccccn1	-2	x	x	-3
Cc1sc(NC(=O)c2ccco2)c(C(=O)c2ccc(Cl)cc2)c1C	2	-1	-2	16*
